Compound activity (PubChem)
Only some compounds are listed: those with a hit (about 12% of all), similar ones and a draw of the others.
Sfp inh – blocks B. subtilis Sfp PPTase activity. Q9F4F7. Biochemical Sfp PPTase activity, qHTS. Potency, µM, most hits filed as inhibitors. 310,000 compounds, 3.5% hits;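 further: the enzyme is Sfp with the accession as filed and its product quenches rhodamine fluorescence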
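Fluorescence-quenching assay: 15 nM Sfp-PPTase preincubated 15 min at room temperature with compound, then 5 uM rhodamine-CoA and 12.5 uM BHQ-2-labelled YbbR peptide added. Fluorescence (ex 525/em 598 nm) read at start and after 30 min; difference gives rate.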
JMJD2A Tudor inh – JMJD2A Tudor domain (human) inhibition; O75164; AlphaScreen JMJD2A-Tudor / H3K4me3 peptide binding; Potency, µM (series often up to 114 µM), usual class: inhibitors; 390,000 compounds, 4.4% hits; AID 504339; further: nearly all actives have a fitted effect of over 50% in size
G9a block – G9a (human) methyltransferase inhibition; Q96KQ7; G9a H3K9 monomethylation, AlphaScreen, 2 h; Potency, µM (titrated, usually from 102 µM), most hits filed as inhibitors; 350,000 compounds, 8.8% hits; AID 504332; further: nearly all actives have a fitted effect of over 75% in size
Target sequence (Q96KQ7 913-1193 limits assumed): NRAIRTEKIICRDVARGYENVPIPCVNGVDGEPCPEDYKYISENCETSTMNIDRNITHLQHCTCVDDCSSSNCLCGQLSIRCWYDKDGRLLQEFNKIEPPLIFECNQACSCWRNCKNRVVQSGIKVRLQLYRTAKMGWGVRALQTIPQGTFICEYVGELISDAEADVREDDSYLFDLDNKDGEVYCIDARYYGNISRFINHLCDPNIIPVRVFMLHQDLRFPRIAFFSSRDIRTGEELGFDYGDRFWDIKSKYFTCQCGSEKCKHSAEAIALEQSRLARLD
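Compounds were preincubated with 20 nM G9a for 15 min, after which biotinylated H3K9 peptide (500 nM) and SAM (20 uM) started a 2 h room-temperature reaction. Monomethylated product was quantified by antibody-based AlphaScreen chemiluminescence.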
HP1b binding inh – blocks HP1-beta chromodomain binding to methylated histone tails | P83916 | AlphaScreen HP1-beta / biotin-H3K9me3 peptide binding | Potency, µM (top dose mostly 114 µM), actives largely listed as inhibitors | 390,000 compounds, 0.56% hits; further: nearly all actives have a fitted effect of over 70% in size
Target sequence (P83916 whole entry, looked up): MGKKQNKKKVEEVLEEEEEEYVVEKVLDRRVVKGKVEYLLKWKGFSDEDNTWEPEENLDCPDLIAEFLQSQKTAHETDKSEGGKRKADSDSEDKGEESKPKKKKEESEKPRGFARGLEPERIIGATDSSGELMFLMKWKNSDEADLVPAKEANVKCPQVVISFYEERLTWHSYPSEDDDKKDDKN
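AlphaScreen: HP1-beta (50 nM) preformed 30 min with biotin-H3(1-18)K9me3 peptide (50 nM) in PBS pH 7.4, 0.01% Tween-20. Compound added for 30 min at RT, then streptavidin donor/nickel chelate acceptor beads (10 ug/mL) for 30 min.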
TDP1 block – inhibitors of human tyrosyl-DNA phosphodiesterase TDP1; Q9NUW8; recombinant TDP1, AlphaScreen DNA substrate cleavage; Potency, µM (top dose mostly 130 µM), usual class: inhibitors; 350,000 compounds, 0.28% hits; further: nearly all actives have a fitted effect of over 40% in size
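AlphaScreen read-out: signal falls as enzyme removes the 3' tyrosine-FITC from a 5'-biotinylated DNA oligo (15 nM, 5 min, RT). Enzyme was E. coli-made recombinant Tdp1 at 1 nM, exposed to compound for 15 min beforehand; beads 10 ug/ml, 10 min.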
BAZ2B inh – BAZ2B (human) inhibition; 360,000 compounds, 4.4% hits; AlphaScreen BAZ2B-H3K14Ac peptide displacement; Q9UIF8; AID 504333; Potency, µM (titrated, usually from 114 µM), actives largely listed as inhibitors; further: nearly all actives have a fitted effect of over 60% in size
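Protein-peptide AlphaScreen: BAZ2B 50 nM, b-H3K14Ac 50 nM, 1x PBS pH 7.4 + 0.01% Tween-20. Preincubation 30 min RT; cpd 30 min RT (top 110 uM); beads 20 min RT, light-protected.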
A number is an active result; i = inactive; ? = inconclusive; nt = no result given; [ ] = dose if it differs, or a comment. The call rests on the fitted dose curve; in most records, active means well fitted curve in the direction sought with a large enough effect; inconclusive means small, poorly fitted or top-dose-only effect, or another doubt; inactive means no such curve, though single readings can be large; an effect the other way counts as inactive or inconclusive.

SMILES | Sfp inh | JMJD2A Tudor inh | G9a block | HP1b binding inh | TDP1 block | BAZ2B inh
Cc1cccc(OCCCC(=O)Nc2ccc(N3CCOCC3)cc2)c1 | i | i | 13µM | i | i | i
COc1cc(C(=S)N2CCOCC2)ccc1OC(=O)c1ccccc1[N+](=O)[O-] | i | ? | nt | i | nt | i
Cc1ccc(S(=O)(=O)NC(=O)CSc2nc3ccccc3s2)cc1 | i | i | 50µM | i | i | i
CCOc1cccc(C2C(C(=O)c3ccc(C)o3)=C(O)C(=O)N2c2nnc(C)s2)c1 (centres undefined) | nt | 1.1µM | nt | ? | nt | nt
CC(=O)Nc1nc2n(n1)C(c1ccc(F)cc1)C=C(c1ccc(Cl)cc1)N2 (centres undefined) | nt | i | ? | i | i | ?
O=C(O)c1cccc(N/N=C/c2ccc(-c3ccccc3)cc2)c1 | i | i | 25.1µM | i | i | nt
COc1ccc(C(=O)Oc2c(Sc3ccccc3)c(C)nn2-c2ccccc2)c(OC)c1 | nt | i | i | i | i | i
NCCSC1CC(=O)N(c2ccc(F)cc2)C1=O (centres undefined) | i | i | nt | i | i | i
O=C(N/N=C/c1ccco1)c1cnccn1 | i | ? | i | i | i | i
c1ccc(N2CCN(Cc3cn4ccccc4n3)CC2)cc1 | i | i | nt | i | i | i
CCOc1ccc(S(=O)(=O)N2CCN(c3ccccc3)CC2)cc1C(N)=O | nt | i | i | i | i | ?
Cc1ccccc1Nc1nc(C#N)nc(NC2CCCC2)n1 | nt | i | nt | nt | i | nt
Cc1nc(CN(C)C(=O)c2cc(COc3ccc4ncccc4c3)on2)cs1 | i | i | ? | i | i | i
COCCCNC(=O)c1cn(C)c(=O)c2cc(OC)c(OC)cc12 | i | i | i[2.33 µM] | i | i | i
CCOC(=O)CSC1=C(C#N)C(c2ccc(F)cc2)C(C(C)=O)=C(C)N1 (centres undefined) | ? | i | ? | i | i | i
COc1ccccc1CN1CCCCC1C(=O)O (centres undefined) | i | 35µM | i | i | i | i
Cc1nc(-c2ccccc2)sc1CCNC(=O)C(=O)Nc1ccc(F)c(Cl)c1 | nt | i | i | i | i | i
O=C(NC(=S)N1CCc2ccccc21)c1ccccc1 | i | ? | 44.7µM | i | i | ?
O=C(Nc1nc2ccsc2c(=O)s1)c1ccc(F)cc1Cl | i | ? | i | i | nt | i
Cc1nc(-c2ccc(S(=O)(=O)Oc3ccccc3Cl)s2)cs1 | i | i | i | i | i | i
O=C(Cn1cc(COc2ccccc2[N+](=O)[O-])nn1)c1ccc(O)cc1 | nt | ? | nt | i | nt | nt
COc1cccc(C2c3c(ncn(CCCN4CCOCC4)c3=N)Oc3ccc4ccccc4c32)c1 (centres undefined) | nt | 28µM | nt | nt | nt | nt
Oc1c(C=C2N=c3ccccc3=N2)sc(=S)n1-c1ccccc1 | 79µM | i | i | i | i | i
O=[N+]([O-])c1cccnc1Sc1ccc(Cl)cc1 | i | 56.2µM | 44.7µM | ? | nt | 31.6µM
O=C(O)CCc1ccc(-c2ccc(Br)cc2)n1-c1cccc(O)c1 | i | ? | 45µM | ? | nt | ?
SMILES | Sfp inh | JMJD2A Tudor inh | G9a block | HP1b binding inh | TDP1 block | BAZ2B inh
O=C1CC(c2ccco2)CC2=C1C(c1cccnc1)n1nc(C(F)(F)F)nc1N2 (centres undefined) | nt | ? | nt | i | i | nt
CCn1cc(/C=C(\NC(=O)c2ccccc2F)C(=O)N2CCCC2)c2ccccc21 | i | i | i | i | i | ?
CCN(CC)C(=O)Cn1cc(S(=O)(=O)CC(=O)Nc2ccc3c(c2)OCCO3)c2ccccc21 | i | i | 56µM | i | i | nt
COc1cccc(C(=O)CSc2nnc(CNc3nc(-c4ccccc4)cs3)n2C)c1 | i | i | 8.91µM | i | i | i
Cc1nc(CSc2ccc(Br)cc2)cs1 | i | i | i | i | nt | i
O=C(CCCCCN1CCN(c2ccccc2-c2ccccc2)CC1)NC1CCCc2ccccc21 (centres undefined) | nt | nt | 12.6µM | nt | nt | nt
CCCc1[nH]nc2c1C(c1ccc(O)c(OC)c1)C(C#N)=C(N)O2 (centres undefined) | i | i | 50µM | i | i | i
Oc1cc(O)c2c(c1)O[C@H](c1ccc(O)c(O)c1)[C@H](O)C2 | i | i | 10µM | i | i[21 µM] | ?
Cc1ccc(NC(=S)N(N)CCO)cc1 | ? | ? | 45µM | i | i | 79µM
Cc1cccc(NC(=O)CSc2cc(C(=O)c3nccn3C)c3ccccc3n2)c1 | i | ? | 12.6µM | i | i | i
CC(NC(=O)c1ccccc1Cl)C1CC2CCC1C2 (centres undefined) | i | i | i | i | i | i
COc1ccc(O)c(-c2cc(-c3ccccc3Cl)[nH]n2)c1 | i | ? | nt | i | nt | ?
CC(=O)Nc1ccc(NC(=O)CS(=O)(=O)c2cn(CC(=O)N3CCC(C)CC3)c3ccccc23)cc1 | nt | i | nt | i | nt | nt
CSc1ccccc1NC(=O)c1cc(-c2cccnc2)nc2ccc(Br)cc12 | 45µM | ? | i[12.7 µM] | i | i | ?
C=CCn1c(CSCc2ccccc2)nnc1SCC(=O)NCc1ccccc1 | i | i | i | i | i | i
Nc1ccc2c(c1)C(=O)N(c1ccc3ccccc3c1)C2=O | nt | i | nt | i | i | nt
CC(=O)OCC1=C(C(=O)O)N2C(=O)C(NC(=O)Cn3nc(C(F)F)c(Cl)c3C)C2SC1 (centres undefined) | i | i | 50.1µM | i | nt | i
CC1(C)CC2(C)OC(=N)C1(C#N)C2(C#N)C#N (centres undefined) | i | i | 56.2µM | i | nt | i
C=CCc1c(C)nc(C)nc1N/N=C/c1ccc([N+](=O)[O-])cc1 | i | i | ? | i | i | i
O=C(CCNS(=O)(=O)c1cccc(Cl)c1)OCC(=O)N1CCN(C(=O)c2ccco2)CC1 | nt | ? | i[2.33 µM] | i | i | i
O=c1cc(CN2CCCc3ccccc32)nc2sccn12 | i | i | ? | i | i | i
Cc1ccc(CNC(=O)CCS(=O)(=O)c2ccc(Br)s2)o1 | 40µM | i | ? | i | i | i
